From PubChem
A selection: hits, their analogues and other compounds. The true share with any hit is near 8.7%.
G9a block – blocks human histone lysine methyltransferase G9a. G9a H3K9 monomethylation, AlphaScreen, 2 h. Potency, µM (series often up to 102 µM), without a hit: at the highest dose activity, negative = inhibition, most hits filed as inhibitors. actives 8.8% (n = 350,000). AID 504332; further: on the % scale 0 is the no-effect control and ±100 the full control effect; nearly all actives have a fitted effect of over 75% in size
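Chemiluminescent proximity detection of H3K9 monomethylation, read after 10 min bead incubation in the dark. Reaction: 20 nM G9a, 500 nM biotin-H3K9 peptide, 20 uM SAM cofactor, 2 h, room temperature, following 15 min enzyme-compound preincubation.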
JMJD2A Tudor inh – inhibitors of human JMJD2A Tudor domain. O75164. AlphaScreen JMJD2A-Tudor / H3K4me3 peptide binding. Potency, µM (titrated, usually from 114 µM), inactives show at the top dose activity change, negative = inhibition, hits mostly inhibitors. actives 4.4% (n = 390,000). AID 504339; further: on the % scale 0 is the no-effect control and ±100 the full control effect; nearly all actives have a fitted effect of over 50% in size
12-LOX inh – inhibitors of human 12S-lipoxygenase ALOX12; AID 1671190; actives 1.1% (n = 580,000); Potency, µM (top dose mostly 108 µM), without a hit: at the top dose activity change, negative = inhibition, most hits filed as inhibitors; P18054; purified 12hLO, xylenol orange hydroperoxide absorbance; further: on the % scale 0 is the no-effect control and ±100 the full control effect
Target sequence (P18054 whole entry, looked up): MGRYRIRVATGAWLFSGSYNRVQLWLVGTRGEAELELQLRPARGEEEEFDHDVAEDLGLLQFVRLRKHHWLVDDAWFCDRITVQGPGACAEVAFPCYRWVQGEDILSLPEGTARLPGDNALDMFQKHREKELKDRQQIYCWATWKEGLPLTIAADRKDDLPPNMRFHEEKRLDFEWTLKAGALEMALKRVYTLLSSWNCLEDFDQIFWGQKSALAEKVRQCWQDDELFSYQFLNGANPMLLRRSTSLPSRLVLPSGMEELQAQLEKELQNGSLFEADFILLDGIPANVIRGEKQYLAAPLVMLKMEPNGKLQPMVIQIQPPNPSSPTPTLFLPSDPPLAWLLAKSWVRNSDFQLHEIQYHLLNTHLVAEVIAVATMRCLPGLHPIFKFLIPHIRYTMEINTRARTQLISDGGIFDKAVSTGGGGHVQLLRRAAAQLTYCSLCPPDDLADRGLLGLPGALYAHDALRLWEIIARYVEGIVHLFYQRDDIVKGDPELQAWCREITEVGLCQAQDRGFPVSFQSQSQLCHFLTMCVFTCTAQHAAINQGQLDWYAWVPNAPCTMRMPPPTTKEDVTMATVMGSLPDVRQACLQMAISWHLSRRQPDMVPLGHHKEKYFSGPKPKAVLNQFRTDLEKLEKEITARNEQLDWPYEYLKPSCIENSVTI
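Purified human 12hLO at 150 nM in 25 mM Hepes, 0.01% Triton X-100, pH 7.0, preincubated 15 min at room temperature with compound. Reaction started with 40 uM arachidonic acid, 30 min at room temperature. Hydroperoxide measured by Fe-xylenol orange, 573/405 nm absorbance ratio.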
HP1b chromo inh – inhibitors of HP1-beta chromodomain binding to methylated histone tails; P83916; AlphaScreen HP1-beta / biotin-H3K9me3 peptide binding; Potency, µM (series often up to 114 µM), for the others: at the top dose activity change, negative = inhibition, actives largely listed as inhibitors; actives 0.56% (n = 390,000); AID 540317; further: nearly all actives have a fitted effect of over 70% in size
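AlphaScreen: HP1-beta (50 nM) preformed 30 min with biotin-H3(1-18)K9me3 peptide (50 nM) in PBS pH 7.4, 0.01% Tween-20. Compound added for 30 min at RT, then streptavidin donor/nickel chelate acceptor beads (10 ug/mL) for 30 min.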
Sfp PPTase inh – blocks B. subtilis Sfp PPTase activity; Q9F4F7; Biochemical Sfp PPTase activity, qHTS; Potency, µM, without a hit: largest response in the series, negative = inhibition, usual class: inhibitors; actives 3.5% (n = 310,000); AID 1490;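 further: the enzyme is Sfp with the accession as filed and its product quenches rhodamine fluorescence; 0% = enzyme reaction without inhibitor and -100% = no enzyme wells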
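Fluorescence-quenching assay with 15 nM Sfp, 5 uM rhodamine-CoA and 12.5 uM BHQ-2-labelled ybbR peptide in pH 7.6 Hepes/MgCl2 buffer. Enzyme was pre-incubated with compound for 15 min at room temperature. Rate was taken from the 30-min fluorescence change (525/598 nm).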
BAZ2B block – blocks human BAZ2B | actives 4.4% (n = 360,000) | Potency, µM (series often up to 114 µM), inactives show top-dose activity change, negative = inhibition, hits mostly inhibitors | AlphaScreen BAZ2B-H3K14Ac peptide displacement | Q9UIF8; further: on the % scale 0 is the no-effect control and ±100 the full control effect; nearly all actives have a fitted effect of over 60% in size
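BAZ2B (50 nM) with biotin-H3(5-23)K14Ac peptide (50 nM) in PBS pH 7.4, 0.01% Tween-20, preformed 30 min, then compound 30 min at room temperature; top concentration 110uM. AlphaScreen streptavidin donor/nickel chelate acceptor beads (10 ug/mL final), 20 min dark, signal read.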
* = called active by the depositor; ? = inconclusive; / = not tested or not shown; ! = not confirmed by another sample; [ ] = another dose, or the depositor's remark. The call rests on the fitted dose curve; in most records, active means well fitted curve in the direction sought with a large enough effect; inconclusive means small, poorly fitted or top-dose-only effect, or another doubt; inactive means no such curve, though single readings can be large; an effect the other way counts as inactive or inconclusive. Potency means the concentration at half of the fitted maximal effect.

SMILES	G9a block	JMJD2A Tudor inh	12-LOX inh	HP1b chromo inh	Sfp PPTase inh	BAZ2B block
Cc1nc2cc(N3CCCCC3)c(NC(=O)c3cccnc3)cc2c(=O)n1Cc1ccccc1	-10%[59 µM]	-3%	-12%	38%	8%	1%
CCc1nc(-c2c3n(c(=O)n(CC(=O)Nc4ccc(Cl)cc4)c2=O)CCCC3)no1	/	/	15%	/	/	/
CCCCC1=CC2=C(c3ccco3)C(=O)C(C)(OC(=O)c3ccc(OC)cc3)C(=O)C2=CN1C1CCCCC1 (stereo not drawn)	?	?	/	-20%	56µM*!	?
COc1cccc(Cn2c(=O)c(CCc3ccccc3)nc3cnc(N4CCNCC4)nc32)c1	5%[0.501 µM]	/	-3%	/	79µM*	/
Cc1sc2nc(SCC(=O)NCc3ccco3)n(Cc3ccccc3)c(=O)c2c1C	50µM*	-15%	0%	17%	?	17%
O=C(O)CO[C@@H]1COCC[C@H]1NC(=O)CCCn1cncn1	/	/	11%	/	/	/
CC1CCN(S(=O)(=O)c2cc3cc(Cl)ccc3oc2=O)CC1	/	/	-14%	/	/	/
CC(Sc1nc(N2CCOCC2)c2c(c1C#N)CC(C)(C)OC2)C(=O)O (stereo not drawn)	50µM*	-6%	/	18%	-16%	-12%
CCOc1ccc(-c2n[nH]c(=S)n2Cc2ccccc2)cc1	3.5µM*	45µM*	?	17%	3%	-10%
CCCCNc1c(-c2ccc(SC(C)CC)c(OC)c2)nc2ccc(Cl)cn12 (stereo not drawn)	/	?	?	71%	/	/
CN(Cc1cc(=O)n2ccsc2n1)c1ccccc1	0%[59 µM]	-7%	-16%	40%	?	1%
O=C(CC1C(=O)NCCN1Cc1ccccc1C(F)(F)F)NCCN1CCCCC1=O (stereo not drawn)	40µM*	18%	5%	60%	4%	-9%
O=C(/C=C\c1ccco1)Nc1nc(-c2ccc3ccccc3c2)cs1	50µM*	-17%	?	5%	12%	?
CN1CCOC(CNC(=O)Cc2ccc(Cl)cc2)C1 (stereo not drawn)	/	/	-11%	/	/	/
Cc1cc(OC(C)C(=O)NCCCN(C)C)c2c(C)c(C)c(=O)oc2c1 (stereo not drawn)	/	/	10%	/	/	/
CN1CCC2(CC1)CC(=O)N(CC(=O)N(C)CCc1cnn(C)c1)C2	/	/	-6%	/	/	/
CCN(CC)C(=O)c1nn(-c2ccc(OC)cc2)c(=O)c2c(N)scc12	/	56µM*	/	/	/	/
O=C(Cc1nn[nH]n1)c1ccccc1O	-4%[59 µM]	45µM*	-2%	-9%	-24%	-8%
O=C(Cc1ccccc1)Nc1ccnn1C1CCN(Cc2ccc3cccc(F)c3n2)CC1	/	/	3%	/	/	/
CCOc1ccccc1CN1CCCCCNC(=O)CC1c1ccccc1 (stereo not drawn)	/	/	6%	/	/	/
Cn1cnc([N+](=O)[O-])c1SCC(=O)NN	7.1µM*	-6%	-17%	21%[57 µM]	56µM*	?
CC(=O)Nc1ccc(NC(=O)CN2C(=O)NC3(CCC(C(C)(C)C)CC3)C2=O)cc1 (stereo not drawn)	/	/	-14%	/	/	/
C[C@@H](O)C1NC(=O)[C@H](CCCCN)NC(=O)c2cc([N+](=O)[O-])cc(I)c2OCC[C@@H](C(N)=O)NC1=O (stereo partly drawn)	8.9µM*	56µM*	?	-9%	13%	?
CC(SC1=Nc2ccccc2CS1)C(=O)NC1CCCC1 (stereo not drawn)	/	/	11%	/	/	/
Cc1cc(=O)[nH]c(SCc2cn3ccccc3n2)n1	50µM*	-7%	?	32%	-13%	-18%
SMILES	G9a block	JMJD2A Tudor inh	12-LOX inh	HP1b chromo inh	Sfp PPTase inh	BAZ2B block
Cn1c(=O)c2c(ncn2CC(=O)N2CCC(CCOc3ccc(F)cc3)C2)n(C)c1=O (stereo not drawn)	/	/	44%	/	/	/
O=C(NCc1ccc2c(c1)OCO2)C(=O)NCC1CCCO1 (stereo not drawn)	17%[59 µM]	-5%	?	39%	9%	0%
O=C(CCc1ncc(-c2ccccc2Cl)o1)N1CCN(S(=O)(=O)c2ccccc2Cl)CC1	/	/	6%	/	/	/
CC(C)N(Cc1ccccc1)C(=O)COc1ncnc2c(Cl)cc(Cl)cc12	/	/	-20%	/	/	/
CSc1nc(O)c(C(c2ccc(O)cc2)c2c(O)nc(SC)[nH]c2=O)c(=O)[nH]1	10µM*	-6%	?	?	50µM*	?
CC1=NOC(=O)/C1=C\c1ccc2c(c1)OCO2	?	-2%	?	25%	-27%	?
CC(=O)N1CCN(CC[C@H]2CN(C(=O)c3ccc(C(F)(F)F)cc3)CC[C@H]2CC(=O)O)CC1	/	/	5%	/	/	/
Clc1ccc(Cl)c(OCCCCNCc2ccccc2)c1	?	1.3µM*	?	?	-22%	?
CCCCNC(=O)Cc1c(C)[nH]c2ccc(CC)cc12	/	/	-20%	/	/	/
CC1CN(S(=O)(=O)c2ccc(C(=O)Nc3nnc(-c4ccco4)o3)cc2)CC(C)O1 (stereo not drawn)	?	-26%	4%	51%	19%	?
CCCCC1OC2(C)OC(=N)C1(C#N)C(C#N)(C#N)C2c1ccccc1 (stereo not drawn)	45µM*	-15%	?	18%	21%	2%
O=C(O)c1ccccc1NS(=O)(=O)c1ccc(NN=Cc2ccccc2F)c([N+](=O)[O-])c1	/	20µM*	?	50µM*	/	/
c1ccc(-c2noc(-c3cccnc3NCc3ccco3)n2)cc1	18µM*	-9%	0%	49%	/	-21%
O=C(CSc1ccccc1C(=O)O)c1ccc([N+](=O)[O-])cc1	20µM*	20µM*	-10%	?	-94%	?
COc1ccccc1CNc1ccnc(-c2ccccc2OC)n1	-5%[0.501 µM]	/	?	/	79µM*	/
CNC(=O)C1CCN(Cc2nnnn2-c2ccccc2)CC1	/	/	-8%	/	/	/
O=C(Nc1ccc(-n2cccn2)cc1)C1CCCCN1Cc1cccc2cccnc12 (stereo not drawn)	20%[59 µM]	-29%	23%	12%	-3%	?
O=C(Nc1cccc(-c2nnc3n2CCCC3)c1)NC1CCCC1	/	/	18%	/	/	/
COc1cccc(C(=O)Nc2ccc(NC(C)=O)cn2)c1	-4%[59 µM]	-7%	38%	27%	11%	-5%
COc1ccc(C(CC(=O)N2CCOCC2)c2c(OC)cc(OC)c3c(-c4ccccc4)cc(=O)oc23)cc1 (stereo not drawn)	-17%[59 µM]	56µM*	?	9%	-14%	56µM*
O=C(NCCc1noc(-c2cccnc2)n1)C1CCC1	/	/	15%	/	/	/
COc1cccc(C(=O)NCc2ccc3c(c2)cc(C)n3C)c1	50µM*	?	-9%	0%	9%	?
